From PMC10163288
Not all results are given here. The hit rate among all sequences tested is not known here. Values without a mark were called inactive.

B1: il10ra_site1_sap_16_mot_HHH_b1_06789_af2_000000041_0001_1_20_H_._HHH_b2_05269_af2_0001_0000200010_0000002_0_0001 (protein)
chain: SSSSDVEEELRELLKELEELVEEGDEEKFLRVAMEALHLAFQARDEEVLQLLWELAKELASSSSS
B2: il10ra_site1_normal_mot_HHH_b2_02693_af2_000000213_0001_19_35_H_._HHH_b2_04275_0001_0000300016_0000001_0_af2pred_0001 (protein)
chain: SSSSSSEESEELLEQLEEALRRGDEELIARLVLEIARLAEELNDKELVEELLRLLVEHQSSSSSS
B3: il10ra_site1_normal_mot_8756ee2cf497b5429c717dfc0c0bcfd6_0001_000000186_0001_1_13_H_._HHH_b2_00624_0001_0000300028_0000001_0_af2pred_0001 (protein)
chain: SSSSSEEAEELYRLLREAAELHWEGNPEEARELLEEAEELAKEAGNLNALAVIRFLLEVAGSSSS
B4: il10ra_site1_normal_mot_HHH_b2_00943_af2_000000149_0001_1_17_H_._d3c612d18aab0e0945b39b51a1e20ad4_0001_1_af2_0001_0000500040_0000001_0_af2pred_0001 (protein)
chain: SAEEVLQRQVERDPDDASALHLLLLVLAAKEGDPELVQLLRRANELSREGNPEEAREILQEAIER
B5: il10ra_site1_sap_27_mot_104c758fc23488854646035ccb2100c6_0001_000000282_0001_15_29_H_._5a9d7fc92c57439179869c3e1d567c11_0001_0001_0000100005_0000001_0_0001_af2p … (protein)
chain: SSSSSPLEKKLEATTKYLKFCLSHNDLEGIKSGLIALKQLGDESGNEEAKKVAAEVEEKLKSSSS
B6: il10ra_site1_normal_mot_HHH_b1_01779_000000096_0001_43_57_H_._HHH_b2_08219_0001_0000100005_0000001_0_af2pred_0001 (protein)
chain: SSSSNKEEAERSVRLLLELAKRLEDPERARAALRDARRTAEYVNDPELEELVEEVEREVLSSSSS
B7: il10ra_site1_sap_19_mot_HHH_b2_02053_af2_000000006_0001_3_19_H_._HHH_b1_07370_0001_0000100001_0000002_0_0001 (protein)
chain: SSSSSDEEVEELLKEAEELAEEGNPEEAAKVLLEAVRLAIQAGDEEALQKVWEVVKELAKSSSSS
B8: il10ra_site1_sap_23_mot_HHH_b2_03708_000000000_0001_1_18_H_._HHH_b1_08343_0001_0000300038_0000001_0_0001 (protein)
chain: SSSSDLEKEIFHLLIEAYHLLQRGDEEEARELLEEAKELAEELNDPALLRAVEVLLAKLDSSSSS
B9: il10ra_site1_sap_14_mot_HHH_b2_05343_000000235_0001_19_35_H_._HHH_b2_05666_0001_0000600037_0000001_0_0001 (protein)
chain: SSSSDQEFYKAVEEAIEKAIKLEKNGNPEEAERLLEEILEKAEELGNWAARWSIRHLLELLSSSS
B10: il10ra_site1_sap_19_mot_HHH_b2_05984_000000071_0001_38_52_H_._919c246ba0fc10ef4578bdc7f1052ff8_0001_0001_0000100004_0000001_0_0001 (protein)
chain: NELEEELEELVERGDEEKVAELAVKVAKEKGSFSPEQLEALRRFIEALFRDNKKVAEHLARLVID
B11: il10ra_site1_normal_mot_HHH_b2_07579_000000275_0001_1_19_H_._HHH_b1_01139_af2_0001_0000300023_0000001_0_af2pred_0001 (protein)
chain: SSSSSEEKRKVLELLRKALEIEDKEEAEKVVEEAVRLAEELNDPLAAKLAEMLLEQLEKGSSSSS
B12: il10ra_site1_sap_25_mot_HHH_b2_07388_000000275_0001_18_35_H_._7abaf38a3307e851c9e6880adce6b300_0001_1_0001_0000100003_0000001_0_0001_af2pred_0001 (protein)
chain: SSSSDEEEEEVEKLLEELEKLLERGDREEVFRLFREAARIIAELRDEEAFRRLQELLKRLFSSSS
B13: il10ra_site1_normal_mot_HHH_b2_00345_af2_000000013_0001_42_56_H_._HHH_b2_01857_0001_0000400035_0000002_0 (protein)
chain: SSSSSDEEEEEVEELLEEAKHIEDHEKRIEILLEATHLALRAQDPELVQLVWEVFHRLIRSSSSS
B14: il10ra_site1_normal_mot_HHH_b1_02062_000000185_0001_1_20_H_._HHH_b1_08089_0001_0000100003_0000001_0_af2pred_0001 (protein)
chain: SSSSDVEERVEELFEEVEELLRQGDVEEAFKVSREMIELASENQDDEAAELAREASRLFARSSSS
B15: il10ra_site1_normal_mot_HHH_b1_00999_000000080_0001_41_55_H_._HHH_b2_01363_af2_0001_0000100001_0000002_0 (protein)
chain: SSSSSSEEVEEEVERLLEEAKEIEDPEEAMRVLLEALQIALRNNNKELLQLVWRIIKELGSSSSS
B16: il10ra_site1_normal_mot_HHH_b2_03220_af2_000000223_0001_23_40_H_._HHH_b1_01843_af2_0001_0000200015_0000002_0 (protein)
chain: SSSSSSSEAEEVWRLLREALHIDDEEEVQELLEEAKRLAEELNSEVLRIVIEFLERDLSSSSSSS
B17: il10ra_site1_sap_13_mot_HHH_b2_04993_000000082_0001_43_55_H_._0a28df53656836c8faf163f96bad2529_0001_1_af2_0001_0000100004_0000002_0_0001_af2pred_0001 (protein)
chain: SSSSDEEEERLEELLEEVEELLRQGDPEEAARLLFEVAKLAAELNDDEILKLVQELVHLLFSSSS
B18: il10ra_site1_normal_mot_HHH_b2_00475_000000107_0001_44_57_H_._HHH_b1_04904_0002_0000200015_0000002_0 (protein)
chain: SSSSDIIEVLYRLQHAVAKGDEEEIEELLEELEELLKKASEEERKYIEILLHFARAQLELLSSSS
B19: il10ra_site1_normal_mot_HHH_b2_02337_000000026_0001_38_52_H_._HHH_b1_01890_af2_0001_0000100004_0000001_1 (protein)
chain: SSSSDEEEKAEELIREAEELAENGNPEEAARVAQEALRLILELGDEEALQLLWEAVRRLARSSSS
B20: il10ra_site1_sap_21_mot_HHH_b1_06914_000000280_0001_1_18_H_._HHH_b2_08153_0001_0000400035_0000001_0_0001 (protein)
chain: SSSSSREELREEVEEVIEELEEKNDTKLLHRLMELYKRAAELGDEELVREIFEVLLRIVQKSSSS
B21: il10ra_site1_normal_mot_HHH_b1_01821_000000158_0001_23_39_H_._HHH_b1_01350_af2_0001_0000300008_0000001_0 (protein)
chain: SSSSSSDEEREEAEELLEEAKHVEDPERFIELILEAVRLALRSGDEELLQEIWELFKRKSSSSSS

The binders below were run against il10ra, Q13651 (assay: yeast display titration).
Chain of il10ra, Q13651 (Q13651 whole entry): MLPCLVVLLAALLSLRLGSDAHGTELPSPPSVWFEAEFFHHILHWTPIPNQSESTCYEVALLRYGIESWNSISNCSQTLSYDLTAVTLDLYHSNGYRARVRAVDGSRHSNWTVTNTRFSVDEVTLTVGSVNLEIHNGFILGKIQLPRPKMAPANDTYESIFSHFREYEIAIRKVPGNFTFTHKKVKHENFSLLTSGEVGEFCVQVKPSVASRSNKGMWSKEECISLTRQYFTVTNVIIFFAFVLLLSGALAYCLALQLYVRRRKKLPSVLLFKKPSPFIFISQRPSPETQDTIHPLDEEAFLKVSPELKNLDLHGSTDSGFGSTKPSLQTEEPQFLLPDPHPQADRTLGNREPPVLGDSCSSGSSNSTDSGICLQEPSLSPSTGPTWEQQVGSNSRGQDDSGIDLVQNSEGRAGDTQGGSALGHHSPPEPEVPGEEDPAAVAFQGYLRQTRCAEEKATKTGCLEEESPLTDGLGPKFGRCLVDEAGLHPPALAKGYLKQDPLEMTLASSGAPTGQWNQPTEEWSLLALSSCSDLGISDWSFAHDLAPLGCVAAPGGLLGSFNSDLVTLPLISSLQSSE

Row | Binder | apparent Kd
1 | B1 | no binding seen
2 | B2 | no binding seen
3 | B3 | no binding seen
4 | B4 | no binding seen
5 | B5 | no binding seen
6 | B6 | no binding seen
7 | B7 | no binding seen
8 | B8 | no binding seen
9 | B9 | no binding seen
10 | B10 | no binding seen
11 | B11 | no binding seen
12 | B12 | no binding seen
13 | B13 | no binding seen
14 | B14 | no binding seen
15 | B15 | no binding seen
16 | B16 | no binding seen
17 | B17 | no binding seen
18 | B18 | no binding seen
19 | B19 | no binding seen
20 | B20 | no binding seen
21 | B21 | no binding seen
